LASV entry inh: inhibitors of Lassa virus binding or cell entry | Lassa virus pseudotype entry inhibition, cell reporter | Potency, µM (top dose mostly 37.9 µM), actives largely listed as inhibitors | 1.2% of 300,000 active | AID 540256; calls by dose curve; tested in HEK293 cells; further: nearly all actives have a fitted effect of over 50% in size
HCV inh: inhibitors of hepatitis C virus infection; Potency, µM (series often up to 41.8 µM), usual class: inhibitors; AID 651820; 3.4% of 340,000 active; Huh7.5.1 HCVcc-Cre infection, luciferase reporter, 44 h; active means well fitted inhibition curve with a large enough effect; inconclusive means small, poorly fitted or top-dose-only effect, or another doubt; inactive means no such curve, though single readings can be large or run the other way
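1,000 cells/well; 4 h culture; + compound; + HCVcc-Cre (~0.5 moi); 44 h; luciferase substrate, RT 15 min; read 15 sec.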
SARS PLpro yeast: inhibitors of SARS-CoV papain-like protease in yeast. 0.19% of 330,000 active. S. cerevisiae expressing SARS-CoV PLpro, growth rescue. AID 485353. Potency, µM (titrated, usually from 32.9 µM), usual class: activators; calls by dose curve; further: nearly all actives have a fitted effect of over 55% in size
FMDV inh: foot and mouth disease virus antiviral activity; FMDV antiviral cell-based qHTS; 1.2% of 410,000 active; Potency, µM (highest dose often 57.9 µM), most hits filed as inhibitors; calls by dose curve; tested in HEK293T cells; further: read-out not given here; nearly all actives have a fitted effect of over 45% in size
HCMV antiviral: human cytomegalovirus inhibition | HFF cells, HCMV-luciferase reporter, 72 h; active compounds read low | activity change, negative = inhibition, % at 57.5 µM | 4.5% of 410,000 active | AID 1259415; in the data active means activity change below about -60%; inconclusive means no clear call, values can overlap the other calls; inactive means above about -39%
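After 16 h attachment at 37C, HFF cells received test compound and HCMV-luciferase (1 PFU/cell); reporter luminescence read 72 h later, data normalized against buffer-only and known inhibitor Salinomycin.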
MARV entry inh: blocks Marburg virus binding to or entry into cells. Marburg virus pseudotyped entry inhibition, cell reporter. Potency, µM (highest dose often 37.8 µM), hits mostly inhibitors. 1.8% of 300,000 active. AID 540276; calls by dose curve; tested in HEK293 cells
A number is an active result; ! = not active in a repeat; [ ] = dose if it differs, or a comment. Compounds with a hit are over-represented: about 8% of the library has one in this group of screens.

Screening O=c1[nH]c(=O)n(-c2ccccc2)c2c1C(C(F)(F)F)(C(F)(F)F)N=C(CCC1CCCCC1)N2 returned LASV entry inh 11µM, HCV inh inconclusive, SARS PLpro yeast inactive, FMDV inh 25µM, HCMV antiviral inactive and MARV entry inh inconclusive.
For Cc1cnc(C(=O)Nc2ccc(OC(F)(F)F)cc2)cn1 the results were HCV inh inactive, SARS PLpro yeast inactive, FMDV inh inactive and HCMV antiviral inactive.
`CCOC(=O)N1CCN(C(=S)NC(=O)c2c(-c3c(Cl)cccc3Cl)noc2C)CC1` gave LASV entry inh inconclusive, HCV inh inactive, SARS PLpro yeast inactive, FMDV inh inactive, HCMV antiviral -69 and MARV entry inh inconclusive.
`CCCCCCCCn1c2c(c(=N)c3ccccc31)CCC2` gave LASV entry inh inconclusive, HCV inh 2.8µM, SARS PLpro yeast inactive, FMDV inh 2.5µM, HCMV antiviral -97 and MARV entry inh inconclusive.
`CC(C)C[C@H](NC(=O)c1nc[nH]c1C(=O)N1CCNCC1)C(=O)OC(C)(C)C` gave HCV inh inactive, SARS PLpro yeast inactive, FMDV inh inactive and HCMV antiviral inactive.
`COc1ccc(-c2c([C@H]3[C@@H]4C=CCC[C@@]4(C)C(=O)N3Cc3ccccc3)ccc3ccccc23)cc1OC` gave HCV inh inactive[8.37 µM], SARS PLpro yeast inactive, FMDV inh inconclusive and HCMV antiviral -60.3.
Cc1ccc(-c2cc(C#N)c(=O)n(Cc3c(Cl)cccc3Cl)c2)cc1 was read as LASV entry inh inactive, HCV inh inactive, SARS PLpro yeast inactive, FMDV inh inactive, HCMV antiviral -62 and MARV entry inh inactive.
Screening O=C(CN(Cc1ccccc1)S(=O)(=O)c1ccccc1)N/N=C/c1ccc2c(c1)OCO2 returned LASV entry inh 7.3µM, HCV inh inconclusive, SARS PLpro yeast inactive, HCMV antiviral inactive and MARV entry inh inconclusive.
`CCN(Cc1cnn(C)c1)C(=O)c1cc(COc2ccc3c(c2)CCCC3)on1` gave HCV inh 22.4µM, SARS PLpro yeast inactive, FMDV inh inactive and HCMV antiviral inactive.
`O=c1c2sc3ccccc3c2n(Cc2cccc(C(F)(F)F)c2)c(=O)n1-c1ccccc1` gave LASV entry inh inconclusive, FMDV inh inactive, HCMV antiviral inactive and MARV entry inh inconclusive.
CCOC(=O)N1CCC(NS(=O)(=O)c2cc3c(cc2Cl)NC(=O)CO3)CC1 was read as LASV entry inh 1.83µM, HCV inh inactive, SARS PLpro yeast inactive, FMDV inh inactive, HCMV antiviral inactive and MARV entry inh inactive.
For O=C(Nc1ccc(S(=O)(=O)N2CCCC2)cc1)c1ccc(OCC2CCCO2)cc1 (stereo not drawn) the results were LASV entry inh inactive, HCV inh 11µM, SARS PLpro yeast inactive, FMDV inh 18µM, HCMV antiviral -88 and MARV entry inh inconclusive.
For CC1=C(C(=O)Nc2ccccc2C)C(c2cccs2)n2nc(SCc3ccccc3)nc2N1 (stereo not drawn) the results were LASV entry inh inconclusive, FMDV inh inactive, HCMV antiviral -65 and MARV entry inh inconclusive.
CCCn1c(SCC(=O)C(C)(C)C)nc2ccccc21 was read as LASV entry inh inactive, HCV inh inactive, SARS PLpro yeast inactive, FMDV inh inactive, HCMV antiviral -67.2 and MARV entry inh inactive.
Screening CCOc1cc(C2Sc3ccccc3NC3=C2C(=O)c2ccccc23)ccc1O (stereo not drawn) returned LASV entry inh inconclusive, FMDV inh inactive, HCMV antiviral inconclusive and MARV entry inh inactive.
Screening O=C(CSc1cccc2cccnc12)Nc1cc(C(=O)O)cc(C(=O)O)c1 returned LASV entry inh inactive, HCV inh 11µM, SARS PLpro yeast inactive, FMDV inh inactive, HCMV antiviral inactive and MARV entry inh inactive.
O=C(Nc1ccc(Cl)cc1)Nc1ccccc1C(=O)O was read as LASV entry inh inconclusive, HCV inh inactive, SARS PLpro yeast inactive, FMDV inh inactive, HCMV antiviral inactive and MARV entry inh inconclusive.
Cc1sc2nc[nH]c(=O)c2c1-c1ccc(Cl)cc1 was read as LASV entry inh inactive, HCV inh inactive, SARS PLpro yeast inactive, FMDV inh inactive, HCMV antiviral -74.0 and MARV entry inh inconclusive.
Screening CC(C)COc1cccc(C(=O)Nc2ccc(-c3nc4ncccc4o3)cc2)c1 returned LASV entry inh inactive, FMDV inh inactive and HCMV antiviral inactive.
`O=C(CN1CCN(Cc2ccccc2)CC1)N/N=C/c1ccccc1F` gave LASV entry inh inactive, HCV inh inactive, SARS PLpro yeast inactive, FMDV inh inactive, HCMV antiviral inactive and MARV entry inh inactive.
For CCN(CC)S(=O)(=O)c1ccc2c(c1)N(CC(=O)N1CCN(c3cccc(C)c3C)CC1)C(=O)CO2 the results were LASV entry inh inactive, FMDV inh inactive and HCMV antiviral inactive.
For Cc1noc(-c2ccc(-c3noc(-c4ccc(F)cc4)n3)cc2)n1 the results were LASV entry inh inactive, FMDV inh inactive and HCMV antiviral inactive.
For CC1CCCC(C)N1C(=C(Cl)Cl)C(=C1SCCS1)[N+](=O)[O-] (stereo not drawn) the results were LASV entry inh inactive, HCV inh inconclusive, SARS PLpro yeast inactive, FMDV inh inactive, HCMV antiviral -69 and MARV entry inh inconclusive.
c1ncc(-c2ccc3c(c2)OCO3)c(NCCc2cnc[nH]2)n1 was read as FMDV inh inactive.
Screening C=CC[C@@H]1C=C[C@@H](Oc2ccc(OC)cc2)[C@@H](COC(=O)c2ccc(Br)cc2)O1 returned MARV entry inh inactive.
Screening CC(=O)Nc1ccccc1-c1nc(CNC(=O)c2ccc(-n3cccn3)cc2)c(C)o1 returned FMDV inh inactive.
CC(=O)c1cccc(NC(=O)c2sc(-n3nc(C)c(Cc4ccccc4)c3C)nc2C)c1 was read as LASV entry inh inactive, FMDV inh inconclusive, HCMV antiviral -61 and MARV entry inh inactive.
Screening Cc1ccc(C)c(CN2C(=O)c3ccccc3S(=O)c3ccc(C(=O)NCc4ccco4)cc32)c1 (stereo not drawn) returned LASV entry inh inconclusive, FMDV inh inactive, HCMV antiviral inactive and MARV entry inh inconclusive.
Screening Cc1cc(NC(=O)CCCn2ccc([N+](=O)[O-])n2)n(Cc2ccc(F)cc2)n1 returned LASV entry inh inactive, HCV inh inconclusive, SARS PLpro yeast inactive, FMDV inh inactive, HCMV antiviral -83.5 and MARV entry inh inactive.
Screening CC(C)c1ccc(N2C(=O)CC(Sc3ncn[nH]3)C2=O)cc1 (stereo not drawn) returned LASV entry inh inactive, HCV inh inactive, SARS PLpro yeast inactive, FMDV inh inactive, HCMV antiviral inactive and MARV entry inh inactive.
For Fc1ccc(-c2ncn(C3CCNCC3)c2-c2ccnc(Oc3ccccc3)n2)cc1 the results were LASV entry inh 6.28µM.
CC(C)(C)OC(=O)N[C@@H](CCCCNC(=O)OCc1ccccc1)c1nnc([C@H](CCCCNC(=O)OCc2ccccc2)NC(=O)OC(C)(C)C)o1 was read as HCV inh inactive, SARS PLpro yeast inactive and FMDV inh inactive.
COc1ccc(CC2NCC(O)C2OC(C)=O)cc1 (stereo not drawn) was read as HCV inh 0.562µM, FMDV inh inconclusive and HCMV antiviral -108.7.
Screening CCn1c(=O)c2cc(C(=O)Nc3cc(OC)c(OC)c(OC)c3)sc2c2ccccc21 returned LASV entry inh inactive, FMDV inh inconclusive, HCMV antiviral inactive and MARV entry inh inactive.
`CC(C)(C)c1ccc(C2=CC(c3ccccc3F)n3ncnc3N2)cc1` (stereo not drawn) gave HCV inh inactive, FMDV inh inactive and HCMV antiviral inactive.

Compound activity: PubChem, National Center for Advancing Translational Sciences (NCATS)
